Assay results reported in PubChem BioAssay (NCATS).
Records with an inconclusive call do not appear. Calls of active or inactive are those of the source. Unless noted, calls follow the shape of the dose curve; as a rule, active = well fitted curve in the direction sought with a large enough effect; inconclusive = small, poorly fitted or top-dose-only effect, or another doubt; inactive = no such curve, though single readings can be large; an effect the other way counts as inactive or inconclusive.

Experiments:
[1] = Primary qHTS for inhibitors of nuclear receptor binding SET domain protein 2 (NSD2) in an isogenic RCH-ACV NSD2 p.E1099K mutant (9B) (AID 1645876); also: potency is read from the fitted curve at half-maximal effect; nearly all actives have a fitted effect of over 70% in size
[2] = Primary qHTS for inhibitors of nuclear receptor binding SET domain protein 2 (NSD2) in an RCH-ACV wild type WT cells (2C) (AID 1645877); also: potency is read from the fitted curve at half-maximal effect; nearly all actives have a fitted effect of over 70% in size
[3] = molecular target: Glutathione peroxidase 1 (Homo sapiens) (UniProt P07203); assay: Primary qHTS Assay for Inhibitors of Recombinant Selenoprotein Glutathione Peroxidase 1 (GPX1) (AID 1845191); also: % is scaled to controls: 0 for no effect and ±100 for the full control effect; nearly all actives have a fitted effect of over 65% in size
In short: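 Recombinant GPX1 (10 nM final) was preincubated with compound for 30 min at room temperature, then reacted with 1 mM GSH, 0.5 mM CHP, 0.5 mM NADPH and 100 nM glutathione reductase; NADPH fluorescence (340/450 nm) was read at 0 and 15 min.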

[4] = molecular target: Phospholipid hydroperoxide glutathione peroxidase GPX4 (Homo sapiens) (UniProt P36969); assay: Primary qHTS Assay for Inhibitors of Recombinant Selenoprotein Glutathione Peroxidase 4 (GPX4) (AID 1845192); settings: outcome: dose series up to 50 µM unless noted; also: potency is read from the fitted curve at half-maximal effect; nearly all actives have a fitted effect of over 65% in size
In short: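 GR-coupled readout: 100 nM GR, 1 mM GSH, 0.5 mM NADPH; NADPH fluorescence (ex 340/em 450 nm) read at t=0 and after 15 min RT. GPX4 200 nM, preincubated 30 min with compound; substrate 0.5 mM CHP.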

[5] = qHTS drug screen for cell cycle checkpoint inhibitors in PARPi-resistant BRCA-mutant ovarian cancer cell lines. (AID 1963452; calls by dose curve; also: potency is read from the fitted curve at half-maximal effect); settings: PEO1/OlaR viability, CellTiter-Glo luminescence, 96 h; for Z-AUC: stronger effect = lower value
In short: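 PEO1, PEO4 and PEO1/OlaR ovarian cancer cells, 600 per well, exposed 96 h at 37C to a dilution series. Viability read by CellTiter-Glo luminescence, normalized to DMSO and empty wells; activity summarized as Z-AUC.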

[6] = qHTS assay to identify inhibitors of the type 1 interferon - major histocompatibility complex class I in skeletal muscle: Counter screen cell viability and HiBit confirmation (AID 1347412); settings: iHSKM muscle cells + IFN-b, HiBiT or CellTiter-Glo, 24 h; also: nearly all actives have a fitted effect of over 60% in size; also: potency is read from the fitted curve at half-maximal effect; as to activity change, negative = inhibition: % is scaled to controls: 0 for no effect and ±100 for the full control effect
In short: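 CRISPR HLA-B*08:01-HiBit immortalized human myoblasts (C25cl48) stimulated with 4 ng/ml IFN-beta and compounds (12-point 1:3, top 46 uM final) for 24 h at 37 C. Duplicate plates read by HiBit lytic luminescence or CellTiter Glo ATP.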

Sequence of Phospholipid hydroperoxide glutathione peroxidase GPX4 (Homo sapiens) (P36969 whole entry, looked up): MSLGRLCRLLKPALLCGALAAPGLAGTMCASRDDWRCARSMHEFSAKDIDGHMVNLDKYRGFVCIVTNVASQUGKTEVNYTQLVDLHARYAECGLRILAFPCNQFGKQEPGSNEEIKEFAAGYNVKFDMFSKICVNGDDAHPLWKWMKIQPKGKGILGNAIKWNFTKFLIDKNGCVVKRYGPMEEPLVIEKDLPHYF
Sequence of Glutathione peroxidase 1 (Homo sapiens) (P07203 whole entry, looked up): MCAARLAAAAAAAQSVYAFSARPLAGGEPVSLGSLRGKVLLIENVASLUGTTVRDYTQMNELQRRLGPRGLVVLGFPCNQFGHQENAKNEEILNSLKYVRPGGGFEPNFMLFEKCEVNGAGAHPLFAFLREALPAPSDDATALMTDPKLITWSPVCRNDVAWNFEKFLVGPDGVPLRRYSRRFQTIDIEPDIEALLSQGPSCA

With CCC(=C/[C@H](C)C/C=C/C(C)=C/[C@@H](C)C(=O)[C@@H](C)[C@H](O)[C@@H](C)C/C(C)=C/C(=O)O)/C=C/[C@@H]1OC(=O)C=C[C@@H]1C the Potency [1] was 4.2 nM (active), the Potency [2] was 4.2 nM (active) and the Potency [3] was “inactive”. For the same molecule, the Potency [4] was 10100 nM (active), the Potency [5] was 6920 nM (active) and the Z-AUC ([5]; measured here: PEO1 parental Z-AUC) was -4.05. For the same molecule, the Z-AUC ([5]; measured here: PEO4 Z-AUC) was -3.51, the Potency ([6]; HiBiT) was 3.1 nM (active) and the activity change, negative = inhibition ([6]; Viability, at 45.9 µM (top of the series)) was -3.47% (inactive).
